Source: publication PMC11102866, “Nucleosome-bound NR5A2 structure reveals pioneer factor mechanism by DNA minor groove anchor competition”

B1: 97 (nucleosome)
DNA 1: ATCCTGGAGAATCCCGGTGCCGAGGCCGCTCAATTGGTCGTAGACAGCTCTAGCACCGCTTAAACGCACGTACGCGCTGTCCCCCGCGTTTTAACCGCCTCAAGGCCAACTCCCTAGTCTCCAGGCACGTGTCAGATATATACATCCTGTGAT
DNA 2: ATCACAGGATGTATATATCTGACACGTGCCTGGAGACTAGGGAGTTGGCCTTGAGGCGGTTAAAACGCGGGGGACAGCGCGTACGTGCGTTTAAGCGGTGCTAGAGCTGTCTACGACCAATTGAGCGGCCTCGGCACCGGGATTCTCCAGGAT
modifications: reconstituted with mouse histones H2A, H2B, H3.3 and H4
B2: 5 (nucleosome)
DNA 1: ATCCTGGTCAAGGCCAGTGCCGAGGCCGCTCAATTGGTCGTAGACAGCTCTAGCACCGCTTAAACGCACGTACGCGCTGTCCCCCGCGTTTTAACCGCCAAGGGGATTACTCCCTAGTCTCCAGGCACGTGTCAGATATATACATCCTGTGAT
DNA 2: ATCACAGGATGTATATATCTGACACGTGCCTGGAGACTAGGGAGTAATCCCCTTGGCGGTTAAAACGCGGGGGACAGCGCGTACGTGCGTTTAAGCGGTGCTAGAGCTGTCTACGACCAATTGAGCGGCCTCGGCACTGGCCTTGACCAGGAT
modifications: reconstituted with mouse histones H2A, H2B, H3.3 and H4
B3: 101 (nucleosome)
DNA 1: ATCCTGGAGAATCCCGGTGCCGAGGCCGCTCAATTGGTCGTAGACAGCTCTAGCACCGCTTAAACGCACGTACGCGCTGTCCCCCGCGTTTTAACCGCCAAGGTCAAGGCCACCTAGTCTCCAGGCACGTGTCAGATATATACATCCTGTGAT
DNA 2: ATCACAGGATGTATATATCTGACACGTGCCTGGAGACTAGGTGGCCTTGACCTTGGCGGTTAAAACGCGGGGGACAGCGCGTACGTGCGTTTAAGCGGTGCTAGAGCTGTCTACGACCAATTGAGCGGCCTCGGCACCGGGATTCTCCAGGAT
modifications: reconstituted with mouse histones H2A, H2B, H3.3 and H4
B4: 94 (nucleosome)
DNA 1: ATCCTGGAGAATCCCGGTGCCGAGGCCGCTCAATTGGTCGTAGACAGCTCTAGCACCGCTTAAACGCACGTACGCGCTGTCCCCCGCGTTTTAACCTCAAGGCCAATTACTCCCTAGTCTCCAGGCACGTGTCAGATATATACATCCTGTGAT
DNA 2: ATCACAGGATGTATATATCTGACACGTGCCTGGAGACTAGGGAGTAATTGGCCTTGAGGTTAAAACGCGGGGGACAGCGCGTACGTGCGTTTAAGCGGTGCTAGAGCTGTCTACGACCAATTGAGCGGCCTCGGCACCGGGATTCTCCAGGAT
modifications: reconstituted with mouse histones H2A, H2B, H3.3 and H4
B5: 99 (nucleosome)
DNA 1: ATCCTGGAGAATCCCGGTGCCGAGGCCGCTCAATTGGTCGTAGACAGCTCTAGCACCGCTTAAACGCACGTACGCGCTGTCCCCCGCGTTTTAACCGCCAATCAAGGCCATCCCTAGTCTCCAGGCACGTGTCAGATATATACATCCTGTGAT
DNA 2: ATCACAGGATGTATATATCTGACACGTGCCTGGAGACTAGGGATGGCCTTGATTGGCGGTTAAAACGCGGGGGACAGCGCGTACGTGCGTTTAAGCGGTGCTAGAGCTGTCTACGACCAATTGAGCGGCCTCGGCACCGGGATTCTCCAGGAT
modifications: reconstituted with mouse histones H2A, H2B, H3.3 and H4
B6: 100 (nucleosome)
DNA 1: ATCCTGGAGAATCCCGGTGCCGAGGCCGCTCAATTGGTCGTAGACAGCTCTAGCACCGCTTAAACGCACGTACGCGCTGTCCCCCGCGTTTTAACCGCCAAGTCAAGGCCACCCTAGTCTCCAGGCACGTGTCAGATATATACATCCTGTGAT
DNA 2: ATCACAGGATGTATATATCTGACACGTGCCTGGAGACTAGGGTGGCCTTGACTTGGCGGTTAAAACGCGGGGGACAGCGCGTACGTGCGTTTAAGCGGTGCTAGAGCTGTCTACGACCAATTGAGCGGCCTCGGCACCGGGATTCTCCAGGAT
modifications: reconstituted with mouse histones H2A, H2B, H3.3 and H4
B7: 96 (nucleosome)
DNA 1: ATCCTGGAGAATCCCGGTGCCGAGGCCGCTCAATTGGTCGTAGACAGCTCTAGCACCGCTTAAACGCACGTACGCGCTGTCCCCCGCGTTTTAACCGCTCAAGGCCATACTCCCTAGTCTCCAGGCACGTGTCAGATATATACATCCTGTGAT
DNA 2: ATCACAGGATGTATATATCTGACACGTGCCTGGAGACTAGGGAGTATGGCCTTGAGCGGTTAAAACGCGGGGGACAGCGCGTACGTGCGTTTAAGCGGTGCTAGAGCTGTCTACGACCAATTGAGCGGCCTCGGCACCGGGATTCTCCAGGAT
modifications: reconstituted with mouse histones H2A, H2B, H3.3 and H4
B8: 95 (nucleosome)
DNA 1: ATCCTGGAGAATCCCGGTGCCGAGGCCGCTCAATTGGTCGTAGACAGCTCTAGCACCGCTTAAACGCACGTACGCGCTGTCCCCCGCGTTTTAACCGTCAAGGCCATTACTCCCTAGTCTCCAGGCACGTGTCAGATATATACATCCTGTGAT
DNA 2: ATCACAGGATGTATATATCTGACACGTGCCTGGAGACTAGGGAGTAATGGCCTTGACGGTTAAAACGCGGGGGACAGCGCGTACGTGCGTTTAAGCGGTGCTAGAGCTGTCTACGACCAATTGAGCGGCCTCGGCACCGGGATTCTCCAGGAT
modifications: reconstituted with mouse histones H2A, H2B, H3.3 and H4
B9: 98 (nucleosome)
DNA 1: ATCCTGGAGAATCCCGGTGCCGAGGCCGCTCAATTGGTCGTAGACAGCTCTAGCACCGCTTAAACGCACGTACGCGCTGTCCCCCGCGTTTTAACCGCCATCAAGGCCACTCCCTAGTCTCCAGGCACGTGTCAGATATATACATCCTGTGAT
DNA 2: ATCACAGGATGTATATATCTGACACGTGCCTGGAGACTAGGGAGTGGCCTTGATGGCGGTTAAAACGCGGGGGACAGCGCGTACGTGCGTTTAAGCGGTGCTAGAGCTGTCTACGACCAATTGAGCGGCCTCGGCACCGGGATTCTCCAGGAT
modifications: reconstituted with mouse histones H2A, H2B, H3.3 and H4

What follows are binders tested against NR5A2 wild type;histone octamer (Homo sapiens;, UniProt O00482;C0HKE1;Q6ZWY9;P84244;P62806 1-541;2-130;2-126;2-136;2-103, |) (assay: SeEN-seq (EMSA of nucleosome library followed by sequencing); 0.8 uM human NR5A2; 20 mM Tris-HCl pH 7.5, 120 mM NaCl, 1 mM MgCl2, 10 uM ZnCl2, 1 mM DTT, 100 ug/ml BSA, room temperature, 30 min; 0.1 uM nucleosome library; high values mean tight binding).

Binder	binding signal
B1	0.742 log2 enrichment (bound/unbound, relative to Widom 601)
B3	2.38 log2 enrichment (bound/unbound, relative to Widom 601)
B4	1.36 log2 enrichment (bound/unbound, relative to Widom 601)
B5	0.545 log2 enrichment (bound/unbound, relative to Widom 601)
B6	0.655 log2 enrichment (bound/unbound, relative to Widom 601)
B7	1.16 log2 enrichment (bound/unbound, relative to Widom 601)
B8	1.87 log2 enrichment (bound/unbound, relative to Widom 601)
B9	0.701 log2 enrichment (bound/unbound, relative to Widom 601)

The binders below were run against mouse Nr5a2 wild type;histone octamer (Mus musculus;, UniProt P45448;C0HKE1;Q6ZWY9;P84244;P62806 1-560;2-130;2-126;2-136;2-103, |) (assay: SeEN-seq (EMSA of nucleosome library followed by sequencing); 1.2 uM mouse Nr5a2; 20 mM Tris-HCl pH 7.5, 120 mM NaCl, 1 mM MgCl2, 10 uM ZnCl2, 1 mM DTT, 100 ug/ml BSA, room temperature, 30 min; 0.1 uM nucleosome library; high values mean tight binding).

Binder	binding signal
B1	0.636 log2 enrichment (bound/unbound, relative to Widom 601)
B2	1.14 log2 enrichment (bound/unbound, relative to Widom 601)
B3	1.47 log2 enrichment (bound/unbound, relative to Widom 601)
B4	1.22 log2 enrichment (bound/unbound, relative to Widom 601)
B5	0.468 log2 enrichment (bound/unbound, relative to Widom 601)
B6	0.488 log2 enrichment (bound/unbound, relative to Widom 601)
B7	1.04 log2 enrichment (bound/unbound, relative to Widom 601)
B8	1.29 log2 enrichment (bound/unbound, relative to Widom 601)
B9	0.557 log2 enrichment (bound/unbound, relative to Widom 601)
